The structures appear in SMILES notation. The panel holds about 83,000 compounds, 20% with a hit somewhere; the sample as a whole holds those more often.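 The test compound was applied at a single concentration to cells in 96-well plates for 48 hours, and percent growth was recorded.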 The source made the active and inactive calls.

The experiment has as its system T-47D breast. Description: NCI-60 one-dose screen, 48 h (100 = growth as untreated, 0 = no growth, -100 = all killed). Conditions: 10 µM unless noted. The procedure:
Growth inhibition of the T-47D human tumor cell line is measured as a screen for anti-cancer activity. Cells are grown in 96 well plates and exposed to the test compound for 48 hours. Compounds are tested at a single concentration, which is 10^-5 M for most compounds. The reported endpoint is percent growth (GI% or GIPRCNT), where numbers from 0 - 100% represent growth inhibition, and numbers from -100% - 0 represent cell death. For example, a value of 40 represents 60% growth inhibition. A value of 0 means no net growth occurred over the course of the experiment. A value of -40 indicates 40% of cells at the beginning of the experiment died by the end of the experiment. A value of -100 means all cells are dead at the end of the experiment.
NCI-60 Human Tumor Cell Lines Screen was performed using the standard one-dose NCI protocol, which is described in more detail at https://dtp.cancer.gov/discovery_development/nci-60/default.htm.
Compounds with GIPRCNT values below 10 were considered active. Activity score was based on GIPRCNT using the following formula: […]
Score is 0 for GIPRCNT values of 100 or above, 50 for GIPRCNT values of 0, and 100 for GIPRCNT values of -100.
Turning to `O=C1C=CC(=O)c2c(O)c(CO)c(CO)c(O)c21`, the growth is 96.3% (inactive). For `NC(CS/C(Cl)=C/Cl)C(=O)O` (stereo not given) the value was -7.75% (active); for `CC(=O)c1c(O)c(C)c(O)c2c1OC1=CC(=O)C(C(C)=O)C(=O)C12C` (stereo not given), 102% (inactive); for `CCCCCCCCCCCC[n+]1ccc(CCCCCCCCC)cc1`, -62.3% (active). With `[Cl-].[Rh+3].c1ccc(-c2ccnc3c2ccc2c(-c4ccccc4)ccnc23)cc1.c1ccc(-c2ccnc3c2ccc2c(-c4ccccc4)ccnc23)cc1.c1ccc(-c2ccnc3c2ccc2c(-c4ccccc4)ccnc23)cc1` the figure was 50.4% (inactive); with `Oc1ccc(Nc2ccc3ccccc3c2)cc1`, 52.6% (inactive). With `Cc1ccc2cccc(OC(=O)Nc3cccc(C(F)(F)F)c3)c2n1` the figure was 47.1% (inactive). `CCc1cnc2ccccc2c1/C=C/c1ccc(N(C)C)cc1`: the growth is 31.3% (inactive).

Take `Cn1c(-c2ccccc2)c(/C=C/C2=[N+](C)c3ccccc3C2(C)C)c2ccccc21`: the growth was -3.22% (active). With `S=C=Nc1ccc(N2CCOCC2)cc1` the figure was 74.3% (inactive); with `CC/C(=C(/CC)c1ccc(O)cc1)c1ccc(O)cc1`, 72.4% (inactive); with `C/C(=N/NC(N)=S)c1ccc(C)cc1`, 22% (inactive). With `COc1cc(/C=C2\SC(=S)N(/C=C/c3nc4ccccc4[nH]c3=O)C2=O)cc(OC)c1OC` the figure was 52.6% (inactive); with `O=C(/C=C/c1ccccc1)c1ccccc1O`, 62.6% (inactive). For `O=C(OC12CC3CC(CC(C3)C1)C2)c1ccc(NCc2cc(O)ccc2O)cc1` the value was -70% (active).

Take `c1ccc(C2NCCNC2c2ccccc2)cc1` (stereo not given): the growth is 104% (inactive). As for `S=C(SSC(=S)N1CCOCC1)N1CCOCC1`, the growth is 79.8% (inactive). With `COC1CC(C)C(OC)c2cc(O)cc(c2O)NC(=O)/C(C)=C/C=C\C(C)C(OC(N)=O)/C(C)=C\C(C)C1OC` (stereo not given) the figure was 1.33% (active); with `CN(C)c1ccc(/C=C/c2cc[n+](C)c(/C=C/c3ccc(N(C)C)cc3)c2)cc1`, -2.17% (active). In the case of `COC(=O)C(=[N+]=[N-])C(=O)c1ccc([N+](=O)[O-])o1`, the growth was 89.7% (inactive).

`Clc1ccccc1C(c1ccccc1)(c1ccccc1)n1ccnc1`: the growth was 13.4% (inactive). `CCCCCCCCc1cc(Cl)c(O)c(Cl)c1`: the growth was 101% (inactive). For `CCCN(CCC)C(=O)c1ccc(C)cc1` the value was 78.5% (inactive); for `OC(c1cc(-c2ccc(Cl)cc2)nc2c(Cl)cccc12)C1CCCCN1` (stereo not given), -82.9% (active); for `O=[n+]1c2ccccc2n([O-])c2cc(Cl)ccc21`, 46.8% (inactive). In the case of `CN(C)c1ccc2cc3c(cc2c1)Oc1ccccc1N3.[Cl][Zn][Cl]`, the growth is -18.9% (active).

On to `O=[N+]([O-])c1ccc(N2CCN(Cc3ccccc3)CC2)c2c1no[n+]2[O-]`, for which the growth was 57.5% (inactive). With `CCCCCCCCCCCC[n+]1ccc2ccccc2c1` the figure was 5.61% (active); with `O=C(c1ccccc1)C(Br)[N+](=O)[O-]` (stereo not given), 65.3% (inactive). As to `CCOc1ccc(Nc2nc3c(s2)C(=O)c2ccccc2C3=O)cc1`, the growth was 59% (inactive).

Regarding `COc1cc(NCc2ccc3nc(N)nc(N)c3c2C)cc(OC)c1OC` (tested in a mixture with another compound), the growth was 47.1% (inactive). As to `Cc1ccc(N2C(=O)C=CC2=O)cc1`, the growth is 112% (inactive).

With `COc1ccc(/C=C2/C(=O)ON=C2C)cc1`, the growth was 93% (inactive). As for `CCCOS(=O)(=O)c1ccccc1`, the growth is 109% (inactive). On to `CCN(CC)CC(O)CNc1ccc(NCC2CO2)c2c1C(=O)c1ccccc1C2=O` (stereo not given), for which the growth is -3.27% (active). With `O=[N+]([O-])c1cc(-c2ccccc2)c(O)c([N+](=O)[O-])c1` the figure was 83.2% (inactive).

As for `Cc1ccc(NC2=CC(=O)C(=O)c3ccccc32)cc1`, the growth is 21.1% (inactive).

Turning to `CN1CSC(=S)N(Cc2ccccc2)C1`, the growth is 43.1% (inactive). With `CCCCCCN(CCCCCC)CCCNc1nccc2ccccc12` the figure was -13.6% (active); with `C[C@@]1(CO)[C@H](O)CC[C@@]2(C)[C@H]1CC[C@H]1C[C@@H]3C[C@@]12CC[C@@]3(O)COC(=O)CN`, 61.8% (inactive).
